Screens as filed in PubChem.
Shown are actives, neighbours in structure and some others; about 12% of the full set was active somewhere.
L3MBTL1 block: qHTS Assay for the Inhibitors of L3MBTL1. Lethal(3)malignant brain tumor-like protein 1 (Homo sapiens), Q9Y468. Potency, µM (doses to about 57.1 µM), most hits filed as inhibitors. AID 485360, 2010. hit rate 0.66% among 230,000. AlphaScreen L3MBTL1–H3K9me1 peptide binding; note: nearly all actives have a fitted effect of over 60% in size
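L3MBTL1 50 nM + b-AHA-H3(1-15)K9me1 75 nM, 30 min RT; compound added, 30 min RT; streptavidin donor/Ni-chelate acceptor beads 10 ug/mL each final, 30 min RT dark; AlphaScreen read.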
BAZ2B block: qHTS Assay for Inhibitors of BAZ2B | hit rate 4.4% among 360,000 | Bromodomain adjacent to zinc finger domain protein 2B (Homo sapiens), Q9UIF8 | Potency, µM (series often up to 114 µM), usual class: inhibitors | AlphaScreen BAZ2B-H3K14Ac peptide displacement | AID 504333, 2011; note: nearly all actives have a fitted effect of over 60% in size
Target sequence (Q9UIF8 whole entry, looked up, the tested form may be a part): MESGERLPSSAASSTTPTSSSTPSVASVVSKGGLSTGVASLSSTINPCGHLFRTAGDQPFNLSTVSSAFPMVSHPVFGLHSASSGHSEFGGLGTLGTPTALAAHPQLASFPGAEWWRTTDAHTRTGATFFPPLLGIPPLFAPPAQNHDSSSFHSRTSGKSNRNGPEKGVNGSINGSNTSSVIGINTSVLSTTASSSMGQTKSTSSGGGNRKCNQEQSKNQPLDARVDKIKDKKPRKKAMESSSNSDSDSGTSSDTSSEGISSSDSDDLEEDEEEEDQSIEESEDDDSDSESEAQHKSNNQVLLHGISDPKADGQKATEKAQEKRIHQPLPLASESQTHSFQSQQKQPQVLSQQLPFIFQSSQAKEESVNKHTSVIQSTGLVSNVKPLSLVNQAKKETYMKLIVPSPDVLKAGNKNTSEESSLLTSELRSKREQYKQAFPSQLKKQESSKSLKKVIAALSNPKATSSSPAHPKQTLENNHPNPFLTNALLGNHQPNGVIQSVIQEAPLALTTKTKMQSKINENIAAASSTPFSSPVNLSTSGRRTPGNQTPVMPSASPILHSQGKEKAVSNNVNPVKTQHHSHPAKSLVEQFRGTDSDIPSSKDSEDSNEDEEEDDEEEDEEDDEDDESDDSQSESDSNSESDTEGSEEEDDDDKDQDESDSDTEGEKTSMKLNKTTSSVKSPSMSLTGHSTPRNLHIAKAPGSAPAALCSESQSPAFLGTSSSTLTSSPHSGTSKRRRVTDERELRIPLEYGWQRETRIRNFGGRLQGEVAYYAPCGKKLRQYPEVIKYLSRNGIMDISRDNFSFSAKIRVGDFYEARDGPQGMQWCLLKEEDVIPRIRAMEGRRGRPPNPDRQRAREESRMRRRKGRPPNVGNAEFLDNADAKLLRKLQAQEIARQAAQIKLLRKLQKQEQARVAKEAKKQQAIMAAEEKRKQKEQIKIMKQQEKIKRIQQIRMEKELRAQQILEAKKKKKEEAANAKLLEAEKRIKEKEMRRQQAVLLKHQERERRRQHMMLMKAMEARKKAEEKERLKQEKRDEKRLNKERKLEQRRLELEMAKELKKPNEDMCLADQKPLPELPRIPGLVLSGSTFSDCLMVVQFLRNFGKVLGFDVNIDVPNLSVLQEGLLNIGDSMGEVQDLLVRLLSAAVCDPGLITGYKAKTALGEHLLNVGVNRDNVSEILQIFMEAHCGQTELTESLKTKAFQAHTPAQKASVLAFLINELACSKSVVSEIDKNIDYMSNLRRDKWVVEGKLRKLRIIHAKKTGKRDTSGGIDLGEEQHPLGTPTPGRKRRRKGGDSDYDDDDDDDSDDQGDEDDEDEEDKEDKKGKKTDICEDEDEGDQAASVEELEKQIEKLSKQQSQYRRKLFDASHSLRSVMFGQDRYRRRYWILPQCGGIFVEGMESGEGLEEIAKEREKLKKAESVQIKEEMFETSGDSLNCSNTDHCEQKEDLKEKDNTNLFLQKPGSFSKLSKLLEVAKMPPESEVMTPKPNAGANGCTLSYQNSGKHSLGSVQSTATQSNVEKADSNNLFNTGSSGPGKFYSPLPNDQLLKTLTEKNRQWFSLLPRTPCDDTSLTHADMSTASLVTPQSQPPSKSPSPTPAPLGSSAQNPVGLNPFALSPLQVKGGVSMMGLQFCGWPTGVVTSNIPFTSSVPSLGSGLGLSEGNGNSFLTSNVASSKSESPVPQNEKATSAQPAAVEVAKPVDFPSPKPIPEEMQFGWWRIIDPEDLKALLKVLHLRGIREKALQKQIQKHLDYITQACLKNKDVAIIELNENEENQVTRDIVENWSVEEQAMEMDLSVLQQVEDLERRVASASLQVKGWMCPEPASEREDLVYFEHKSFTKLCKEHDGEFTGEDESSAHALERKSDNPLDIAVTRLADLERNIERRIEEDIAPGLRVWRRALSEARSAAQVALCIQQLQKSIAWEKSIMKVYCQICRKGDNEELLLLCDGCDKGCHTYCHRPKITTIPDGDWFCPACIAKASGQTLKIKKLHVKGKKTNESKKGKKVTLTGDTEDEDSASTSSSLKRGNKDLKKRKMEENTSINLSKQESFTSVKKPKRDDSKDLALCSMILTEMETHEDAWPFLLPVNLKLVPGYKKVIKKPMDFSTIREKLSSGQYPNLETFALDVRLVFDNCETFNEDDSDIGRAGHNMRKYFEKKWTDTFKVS
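AlphaScreen luminescence quantifies BAZ2B engagement of H3K14Ac peptide; the protein and biotinylated peptide are both at 50 nM final, buffer PBS pH 7.4 with 0.01% Tween-20, all steps at room temperature.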
Sfp inh: qHTS Assay for Inhibitors of Bacillus subtilis Sfp phosphopantetheinyl transferase (PPTase); Biochemical Sfp PPTase activity, qHTS; 4'-phosphopantetheinyl transferase ffp (Bacillus subtilis), Q9F4F7; AID 1490, 2009; Potency, µM, usual class: inhibitors; hit rate 3.5% among 310,000;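 note: the enzyme is Sfp with the accession as filed and its product quenches rhodamine fluorescence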
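After 15 min at room temperature with compound, 15 nM Sfp received 5 uM rhodamine-CoA plus 12.5 uM BHQ-2-ybbR (50 mM Hepes pH 7.6, 10 mM MgCl2). Rate came from the fluorescence difference over 30 min, ex 525/em 598 nm.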
HP1b binding inh: HTS for Inhibitors of HP1-beta Chromodomain Interactions with Methylated Histone Tails; Potency, µM (top dose mostly 114 µM), most hits filed as inhibitors; hit rate 0.56% among 390,000; AlphaScreen HP1-beta / biotin-H3K9me3 peptide binding; AID 540317, 2011; note: nearly all actives have a fitted effect of over 70% in size
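Compound inhibition of the preformed complex between 50 nM HP1-beta and 50 nM biotinylated H3K9me3 peptide was read by AlphaScreen. Buffer was PBS pH 7.4 with 0.01% Tween-20. Incubations ran 30 min at room temperature, with 10 ug/mL donor/acceptor beads.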
JMJD2A Tudor: qHTS Assay for Inhibitors of JMJD2A-Tudor Domain. Lysine-specific demethylase 4A (Homo sapiens), O75164. Potency, µM (doses to about 114 µM), actives largely listed as inhibitors. hit rate 4.4% among 390,000. AlphaScreen JMJD2A-Tudor / H3K4me3 peptide binding; note: nearly all actives have a fitted effect of over 50% in size
G9a inh: qHTS Assay for Inhibitors of Histone Lysine Methyltransferase G9a; Histone-lysine N-methyltransferase EHMT2 (Homo sapiens), Q96KQ7; G9a H3K9 monomethylation, AlphaScreen, 2 h; Potency, µM (highest dose often 102 µM), most hits filed as inhibitors; hit rate 8.8% among 350,000; AID 504332, 2011; note: nearly all actives have a fitted effect of over 75% in size
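AlphaScreen read-out: biotin-H3K9 peptide (500 nM) methylation by 20 nM enzyme with 20 uM SAM, 2 h at room temperature after 15 min compound preincubation; anti-monomethyl H3K9 antibody plus donor/acceptor beads, 10 min dark.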
Hits are given with their value; – = inactive; ? = inconclusive; · = no result given; [ ] = dose if it differs, or a comment. Calls come from the whole dose curve; as a rule, active = well fitted curve in the direction sought with a large enough effect; inconclusive = small, poorly fitted or top-dose-only effect, or another doubt; inactive = no such curve, though single readings can be large; an effect the other way counts as inactive or inconclusive.

SMILES | L3MBTL1 block | BAZ2B block | Sfp inh | HP1b binding inh | JMJD2A Tudor | G9a inh
COc1cc2c(cc1OC)-c1c(OC)c(OC)cc3ccnc(c13)C2=O | – | 14µM | – | – | – | –
Nc1c2c(nc3sc4c(c13)CCCC4)CCCCCC2 | – | – | – | – | – | –
O=C(CC1NCCNC1=O)Nc1ccccc1F (stereo unspecified) | · | – | · | – | – | –
CCCC(c1nnnn1CCOC)N1CCN(C(=O)c2ccco2)CC1 (stereo unspecified) | – | ? | – | – | ? | 44.7µM
Nc1c(C(=O)NCCc2ccccc2)nnn1CC(=O)Nc1ccc(Cl)cc1 | · | – | · | – | – | –
N=C1/C(=C\c2ccc(Br)o2)C(=O)N=C2SC(CC(=O)N3CCOCC3)=NN12 | · | 50µM | – | – | 89µM | –[12.7 µM]
Cc1oc2c(c1C(=O)NCc1cc(C(=O)O)co1)CCCC2 | – | – | – | – | – | –
O=C(NCC(c1ccco1)S(=O)(=O)c1cccs1)c1ccc(C(F)(F)F)cc1 (stereo unspecified) | · | – | · | – | – | –
O=S(=O)(/N=C/c1c(O)ccc2ccccc12)c1ccccc1 | – | – | – | 79µM | 56µM | 1.4µM
COc1ccc(C2=NN(C(=O)CCC(=O)O)C(c3ccc(OC)cc3)C2)cc1 (stereo unspecified) | – | – | – | – | – | ·
COc1ccccc1N1CCN(C(c2ccc(N(C)C)cc2)c2nnnn2CCc2ccccc2)CC1 (stereo unspecified) | – | 25µM | – | – | ? | 2µM
CO[C@@H]1/C=C\CC(=O)N2CCC[C@@H]2C(=O)OC[C@H](C)C(=O)OC[C@H]1C | · | · | – | · | · | ·
Cc1ccccc1Nc1nc(-c2sc(NC(=O)c3cccc(Cl)c3)nc2C)cs1 | – | 89µM | – | · | · | 22µM
COc1ccc2nc(CCN(C)C(=O)C3CCC(=O)N(Cc4cccc(F)c4)C3)[nH]c2c1 (stereo unspecified) | · | 50.1µM | – | – | – | –
Cc1ccc(CS(=O)(=O)c2cn(CC(=O)N3CCOCC3)c3ccccc23)cc1 | · | – | 56.2µM | – | – | ·
CCN(Cc1ccccc1)C(=O)C1CCN(Cc2sccc2C)CC1 | – | – | – | ? | 2.82µM | 8.91µM
COc1cccc(Nc2nnc(-c3cc4ccc(O)cc4oc3=O)s2)c1 | · | – | · | – | – | –
O=S(=O)(Nc1cccc2nsnc12)c1ccccc1 | · | – | – | – | – | –
COc1ccc(-n2c(=O)c3c4c(sc3n(CC(=O)C(C)(C)C)c2=O)CCCC4)c(OC)c1 | · | – | · | – | – | ?
COCC(=O)N1c2nc(-c3ccco3)nn2C2(CCCCC2)[C@@H]2CCCC[C@@H]21 | · | ? | · | – | – | –
O=C(N/N=C/c1ccc2nccnc2c1)c1ccccc1O | – | – | – | · | · | –
FC(F)(F)c1n[nH]c(=S)n1/N=C/c1ccco1 | – | – | – | – | ? | 3.5µM
O=C(Cn1ccc2cc(S(=O)(=O)N3CCCCCC3)ccc21)NCc1cccc(Cl)c1 | · | – | · | – | – | –
Cc1ccc(NC(=O)Cn2c(SCc3ccc(F)cc3)nc3cccnc32)cc1F | · | – | · | – | – | –
COc1ccccc1CNCC(O)Cn1c2ccccc2c2ccccc21 (stereo unspecified) | – | – | – | – | – | –
SMILES | L3MBTL1 block | BAZ2B block | Sfp inh | HP1b binding inh | JMJD2A Tudor | G9a inh
Cc1ccc(-n2c(SCC(=O)c3c(N)n(C4CC4)c(=O)[nH]c3=O)nnc2N2CCOCC2)cc1 | – | – | · | – | – | –
CCCC1c2ccc(C)n2CCN1C(=O)Nc1ccccc1Cl (stereo unspecified) | – | – | – | – | – | –
COc1ccccc1NC(=O)C1=C(C)Nc2ncnn2C1c1cccn1C (stereo unspecified) | · | – | · | – | – | –
Cc1c(Cl)cccc1NC(=S)Nn1cnnc1 | – | ? | 22µM | – | – | 8.9µM
NCCN(Cc1ccc(Cl)c(Cl)c1)c1ccc(Br)cn1 | · | · | · | – | – | ·
Cc1ccc(-c2n[nH]c3c2C(c2cccs2)N(c2ccc(Cl)cc2)C3=O)cc1 (stereo unspecified) | · | · | · | – | – | –
COc1cccc(NC(=O)c2cc(CN3CCOCC3)on2)c1 | · | – | · | – | – | –
COc1ccccc1CN1CCc2c([nH]c3ccccc23)C1 | – | 50µM | – | ? | 20µM | 7.1µM
Cc1ccc(-n2nc(C)c3c(C)cc(=O)n(CC(=O)Nc4cc(Cl)ccc4C)c32)cc1 | · | – | · | – | – | –
c1cc2c(cc1CNc1ccc(N3CCOCC3)cc1)OCO2 | ? | · | · | ? | 50µM | ·
CCc1ccc(OCC2c3cc(OC)c(OC)cc3CCN2C(=S)NCCOC)cc1 (stereo unspecified) | – | ? | – | – | ? | 16µM
CCOc1ccccc1NC(=O)CSc1nc2cc(OC)c(OC)cc2c2nc(CCn3c(C)nc4ccccc43)nn12 | · | · | · | – | – | –
Cc1ccc2oc(=O)n(Cc3ccccc3Cl)c2c1 | · | – | · | – | – | –
CSCCC(NC(=O)/C(=C\c1ccco1)NC(=O)c1ccco1)C(=O)O (stereo unspecified) | ? | – | – | – | – | ?
CC(=O)CC(=O)Nc1ccc(Nc2ccccc2)cc1 | – | ? | – | – | – | 71µM
CC(=O)c1cccc(NC(=O)Nc2sc3nc4n(c(=O)c3c2C)CCC(C)CC4)c1 (stereo unspecified) | · | – | · | – | – | –
O=C(c1ccco1)n1nc(-c2ccco2)nc1SCc1ccccc1 | · | – | – | – | – | –
Cc1ccccc1OCc1nc2ccccc2n1Cc1ccccc1Cl | · | – | · | – | – | –
CCCCc1nc2c(c3c1C[C@H](C)OC3)CN(C(=O)Nc1cccc(C#N)c1)CC2 | · | · | – | · | · | ·
COc1ccc(-n2c(Cc3cccn3C)nnc2SCC(=O)N2CCCC2)cc1 | – | – | – | – | – | 44.7µM
CCc1nn2c(=O)cc(COC(=O)c3ccccc3NC(=O)c3cccs3)nc2s1 | · | – | · | – | – | –
Cc1ccc(S(=O)(=O)N2CCCCC2C(=O)N2CCN(Cc3ccccc3)CC2)cc1 (stereo unspecified) | – | ? | – | – | – | 11µM
Cc1oc(-c2ccccc2)cc1C(=O)Nc1cccc(/C=C/C(=O)O)c1 | – | 45µM | – | ? | ? | –
Cc1cc2ccccn2c1C(=S)NC(=O)c1ccccc1 | ? | 14.1µM | – | ? | 50.1µM | ?
C=CC(=O)c1ccc(CCCCCC)cc1 | · | · | ? | · | · | 11µM
CC(C)(C)C1=CC(=O)C(=O)C(C(C)(C)C)=C1 | – | 28.2µM | 1.12µM | ? | 17.8µM | 1.58µM
